Here are results for 37 compounds from the supplement of paper PMC6331611.

± gives the standard deviation of the averaged measurements. Over roughly 1,600 compounds, “normalized intracellular growth (luminescence, IQM-normalized) in RAW264.7 macrophages” has its median near 1; the lowest 2% begin near 0.43. The sample holds the lowest values, similar compounds and a random draw of the others, so the mix is not that of the screen.

This experiment deals with Salmonella enterica serovar Typhimurium SL1344. Briefly: normalized intracellular growth (luminescence, IQM-normalized) in RAW264.7 macrophages (fraction of plate interquartile mean); higher = more bacterial growth (less inhibition). The conditions noted are these: 10 µM.

For `C1CNCCN1`, the normalized intracellular growth is 0.991 ± 0.091 (time point: T3 (3 h)) and 0.655 ± 0.077 (time point: Tfinal (~6 h)).
The corresponding values for `Cc1ccc2c(Br)cc(Br)c(OC(=O)c3ccccc3)c2n1` are 0.944 ± 0.025 and 1.01 ± 0.097.
The corresponding values for `CC(=O)N[C@@H]([C@@H](O)[C@H](O)[C@H](O)CO)[C@@H](O)CC(=O)C(=O)O` are 1.02 ± 0.058 and 1.06 ± 0.24.
For `CO/N=C(\C(=O)N[C@@H]1C(=O)N2C(C(=O)O)=C(CSc3nnnn3C)CS[C@H]12)c1csc(N)n1` the same measures were 0.987 ± 0.052 and 0.935 ± 0.032.
Take `Nc1nc(/C(=C/CC(=O)O)C(=O)N[C@@H]2C(=O)N3C(C(=O)O)=CCS[C@H]23)cs1`: the normalized intracellular growth was 0.951 ± 0.059 (time point: T3 (3 h)) and 0.0259 ± 0.0032 (time point: Tfinal (~6 h)).
For `COc1ccc(Cc2cnc(N)nc2N)cc1OC` the same measures were 0.784 ± 0.028 and 0.17 ± 0.021.
The corresponding values for `COc1ccc(CN(CCN(C)C)c2ncccn2)cc1` are 1.1 ± 0.06 and 1.1 ± 0.093.
For `S=C1SCN(Cc2ccccc2)CN1Cc1ccccc1` the same measures were 1.01 ± 0.087 and 0.779 ± 0.14.
`C[C@]12C=CC(=O)C=C1CC[C@@H]1[C@@H]2[C@@H](O)C[C@@]2(C)[C@H]1CC[C@]2(O)C(=O)COP(=O)(O)O`: the normalized intracellular growth is, setting by setting: (time point: T3 (3 h)) 0.954 ± 0.029; (time point: Tfinal (~6 h)) 1.16 ± 0.24.
The corresponding values for `NCCNCCNCCN` are 0.972 ± 0.044 and 1.2 ± 0.037.
For `C[N+]1(C)[C@@H]2CC[C@H]1C[C@@H](OC(=O)C(O)c1ccccc1)C2` (some centres undefined) the same measures were 0.968 ± 0.056 and 1.06 ± 0.025.
For `NC[C@H]1O[C@H](O[C@H]2[C@H](O)[C@@H](O[C@H]3O[C@H](CO)[C@@H](O)[C@H](N)[C@H]3O)[C@H](N)C[C@@H]2N)[C@H](N)[C@@H](O)[C@@H]1O` the same measures were 0.81 ± 0.012 and 0.554 ± 0.025.
Turning to `CO/N=C(\C(=O)N[C@@H]1C(=O)N2C(C(=O)O)=C(CSc3nc(=O)c(O)nn3C)CS[C@H]12)c1csc(N)n1`, the normalized intracellular growth reads like this: (time point: T3 (3 h)) 0.891 ± 0.022; (time point: Tfinal (~6 h)) 0.311 ± 0.035.
On to `C[C@@H]1NC(=O)[C@@H](N)CNC(=O)[C@H](C2CCNC(=N)N2)NC(=O)/C(=C/NC(N)=O)NC(=O)[C@H](CNC(=O)CC(N)CCCN)NC1=O.N=C1NCC[C@H]([C@@H]2NC(=O)/C(=C/NC(N)=O)NC(=O)[C@H](CNC(=O)C[C@@H](N)CCCN)NC(=O)[C@H](CO)NC(=O)[C@@H](N)CNC2=O)N1`, for which the normalized intracellular growth reads like this: (time point: T3 (3 h)) 0.976 ± 0.016; (time point: Tfinal (~6 h)) 0.966 ± 0.059.
For `CC1=C(C(=O)O)N2C(=O)[C@@H](NC(=O)[C@H](N)c3ccc(O)cc3)[C@H]2SC1` the same measures were 0.982 ± 0.0066 and 0.831 ± 0.018.
The corresponding values for `C[C@H]1O[C@@H](O[C@H]2[C@@H](O)C[C@H](O[C@H]3[C@@H](O)C[C@H](O[C@H]4CC[C@@]5(C)[C@H](CC[C@@H]6[C@@H]5CC[C@]5(C)[C@@H](C7=CC(=O)OC7)CC[C@]65O)C4)O[C@@H]3C)O[C@@H]2C)C[C@H](O)[C@@H]1O` are 1.03 ± 0.042 and 1.08 ± 0.087.
For `CC(C)(C)CC(C)(C)c1cc(Cc2cc(C(C)(C)CC(C)(C)C)cc(-n3nc4ccccc4n3)c2O)c(O)c(-n2nc3ccccc3n2)c1` the same measures were 1.02 ± 0.096 and 1.19 ± 0.3.
For `CO/N=C(\C(=O)N[C@@H]1C(=O)N2C(C(=O)OC(C)OC(C)=O)=C(COC(N)=O)CS[C@H]12)c1ccco1` (some centres undefined), the normalized intracellular growth (time point: T3 (3 h)) is 1.09 ± 0.063 and the normalized intracellular growth (time point: Tfinal (~6 h)) worked out at 0.977 ± 0.23.
The corresponding values for `Cc1nccnc1N1CCCCC1` are 1.09 ± 0.057 and 0.933 ± 0.023.
The corresponding values for `O=c1[nH]c(=O)n([C@H]2C[C@H](O)[C@@H](CO)O2)cc1F` are 0.699 ± 0.043 and 0.209 ± 0.03.
The corresponding values for `COc1cc(/C=C/C(N)=O)cc(OC)c1OC` are 1.04 ± 0.084 and 1.03 ± 0.12.
On to `OC[C@H]1O[C@@H](O[C@H]2[C@H](O)[C@@H](O)C(O)O[C@@H]2CO)[C@H](O)[C@@H](O)[C@H]1O` (some centres undefined), for which the normalized intracellular growth (time point: T3 (3 h)) was found to be 1.05 ± 0.022 and the normalized intracellular growth (time point: Tfinal (~6 h)) was 1.04 ± 0.026.
The corresponding values for `Cn1nnnc1SCC1=C(C(=O)O)N2C(=O)[C@@H](NC(=O)[C@H](OC=O)c3ccccc3)[C@H]2SC1` are 0.866 ± 0.094 and 0.979 ± 0.024.
For `Cc1nnc(SCC2=C(C(=O)O)N3C(=O)[C@@H](NC(=O)Cn4cnnn4)[C@H]3SC2)s1` the same measures were 1.09 ± 0.087 and 1.2 ± 0.074.
For `NC(=O)[C@@H]1CCCN1C(=O)[C@H](Cc1c[nH]cn1)NC(=O)[C@@H]1CCC(=O)N1` the same measures were 1.02 ± 0.038 and 0.959 ± 0.044.
Take `CNC(=N)NCCC[C@H](N)C(=O)O`: the normalized intracellular growth runs as follows: (time point: T3 (3 h)) 1.11 ± 0.029; (time point: Tfinal (~6 h)) 0.921 ± 0.26.
The corresponding values for `CO/N=C(\C(=O)N[C@@H]1C(=O)N2C(C(=O)O)=C(C[N+]3(C)CCCC3)CS[C@H]12)c1csc(N)n1` are 1.01 ± 0.054 and 0.0358 ± 0.0021.
The corresponding values for `C[C@@H]1CN(c2c(F)c(F)c3c(=O)c(C(=O)O)cn(C4CC4)c3c2F)C[C@H](C)N1` are 0.986 ± 0.025 and 0.0257 ± 0.0074.
For `CCc1cn([C@H]2C[C@H](O)[C@@H](CO)O2)c(=O)[nH]c1=O` the same measures were 1.09 ± 0.034 and 0.868 ± 0.01.
Turning to `O=c1[nH]c(=O)n([C@H]2C[C@H](O)[C@@H](CO)O2)cc1I`, the normalized intracellular growth is 1.005 ± 0.0041 (time point: T3 (3 h)) and 1.01 ± 0.2 (time point: Tfinal (~6 h)).
For `S=C=Nc1ccc(N=C=S)cc1` the same measures were 1.04 ± 0.035 and 1.01 ± 0.11.
The compound `CO/N=C(\C(=O)N[C@@H]1C(=O)N2C(C(=O)OCOC(=O)C(C)(C)C)=C(/C=C\c3scnc3C)CS[C@H]12)c1csc(N)n1` showed a normalized intracellular growth (time point: T3 (3 h)) of 0.923 ± 0.047 and a normalized intracellular growth (time point: Tfinal (~6 h)) of 0.0689 ± 0.074.
For `N[C@@H](C(=O)N[C@@H]1C(=O)N2C(C(=O)O)=C(Cl)CS[C@H]12)c1ccccc1` the same measures were 1.03 ± 0.054 and 1.08 ± 0.021.
For `C=C[C@H]1CN2CC[C@H]1C[C@H]2[C@H](O)c1ccnc2ccc(OC)cc12` the same measures were 0.978 ± 0.042 and 0.953 ± 0.058.
The corresponding values for `CO/N=C(\C(=O)N[C@@H]1C(=O)N2C(C(=O)O)=C(COC(N)=O)CS[C@H]12)c1ccco1` are 0.994 ± 0.043 and 0.732 ± 0.083.
For `CCCCC(CC)COC(=O)c1ccccc1O` (centres undefined), the normalized intracellular growth was 1.05 ± 0.055 (time point: T3 (3 h)) and 0.89 ± 0.17 (time point: Tfinal (~6 h)).
For `CCOC(=O)C1=C[C@@H](OC(CC)CC)[C@H](NC(C)=O)[C@@H](N)C1` the same measures were 1.01 ± 0.021 and 1.33 ± 0.15.
